# ± gives the standard deviation.
# T1: HaloTag-ATRX ADD domain (163-292)
# T1 chain: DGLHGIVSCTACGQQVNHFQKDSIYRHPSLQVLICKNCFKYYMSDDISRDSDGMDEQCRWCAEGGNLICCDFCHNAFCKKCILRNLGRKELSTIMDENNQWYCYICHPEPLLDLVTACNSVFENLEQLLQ
# B1: H3 1-13 A Rme T K Q Tph A R K S T G G (peptide)
# chain: ARTKQTARKSTGG
# B2: H3 1-13 A Rme2a T Kme3 Q T A R K S T G G (peptide)
# chain: ARTKQTARKSTGG
# B3: H3 1-13 A Rme T K Q T A R Kme1 S T G G (peptide)
# chain: ARTKQTARKSTGG
# B4: H3 1-13 A Rme2a T Kme2 Q T A R K S T G G (peptide)
# chain: ARTKQTARKSTGG
# B5: H3 1-13 A Rme T K Q T A R Kme2 S T G G (peptide)
# chain: ARTKQTARKSTGG
# Experiments:
# Test in all cases: peptide microarray binding signal (635 nm), min-max normalized on array (fraction of array maximum); higher = stronger binding
# Settings in all cases: peptide region: H3 1-13
# [1] = biological target: T1, HaloTag-ATRX ADD domain (163-292)
# Description: (§1)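 Histone 13-mer peptides were synthesized as cellulose conjugates with a C-terminal 20-atom PEG linker and printed in triplicate on nitrocellulose. The sequence given is the unmodified backbone; PTMs (Kme1/2/3, Kac, Sph/Tph, Rme/Rme2a/Rme2s, Rcit) are listed in the label and the 'peptide modifications' condition. Slides were probed at 4 °C for 1 h with biotin-labelled (HQ)5-HaloTag reader fusions (ATRX-ADD, ING2-PHD) then streptavidin-Alexa647, or with rabbit histone antibodies then anti-rabbit Alexa647. The mean 635 nm signal of the triplicate spots was scaled 0-1 between the lowest and highest values on each array.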
# [2] = biological target: HaloTag-ING2 PHD (mouse Ing2 200-280)
# Description: as §1
# [3] = biological target: anti-H3K4me3 antibody ab8580
# Description: as §1
# [4] = biological target: anti-H3K9me3 antibody ab8898
# Description: as §1
# [5] = peptide modifications: H3R2me1 H3T6ph, binder concentration: 1:2,000 dilution
# [6] = peptide modifications: H3R2me1 H3T6ph, binder concentration: 1:10,000 dilution
# [7] = peptide modifications: H3R2me2a H3K4me3, binder concentration: 1:2,000 dilution
# [8] = peptide modifications: H3R2me2a H3K4me3, binder concentration: 1:10,000 dilution
# [9] = peptide modifications: H3R2me1 H3K9me1, binder concentration: 1:2,000 dilution
# [10] = peptide modifications: H3R2me1 H3K9me1, binder concentration: 1:10,000 dilution
# [11] = peptide modifications: H3R2me2a H3K4me2, binder concentration: 1:2,000 dilution
# [12] = peptide modifications: H3R2me2a H3K4me2, binder concentration: 1:10,000 dilution
# [13] = peptide modifications: H3R2me1 H3K9me2, binder concentration: 1:2,000 dilution
# [14] = peptide modifications: H3R2me1 H3K9me2, binder concentration: 1:10,000 dilution
binder,measurement,setting,value
B1,peptide microarray binding signal,"[1]; peptide modifications: H3R2me1 H3T6ph, binder concentration: 50 nM",0.00589 ± 0.00086
same,peptide microarray binding signal,"[1]; peptide modifications: H3R2me1 H3T6ph, binder concentration: 500 nM",0.00971 ± 0.00097
same,peptide microarray binding signal,"[2]; peptide modifications: H3R2me1 H3T6ph, binder concentration: 10 nM",0.00269 ± 4e-05
same,peptide microarray binding signal,"[2]; peptide modifications: H3R2me1 H3T6ph, binder concentration: 100 nM",0.0186 ± 0.0023
same,peptide microarray binding signal,[3]; [5],0.000774 ± 4.3e-05
same,peptide microarray binding signal,[3]; [6],0.000799 ± 2.2e-05
same,peptide microarray binding signal,[4]; [5],0.0018 ± 6.1e-05
same,peptide microarray binding signal,[4]; [6],0.000634 ± 1.2e-05
B2,peptide microarray binding signal,"[1]; peptide modifications: H3R2me2a H3K4me3, binder concentration: 50 nM",0.00912 ± 0.00034
same,peptide microarray binding signal,"[1]; peptide modifications: H3R2me2a H3K4me3, binder concentration: 500 nM",0.0301 ± 0.00069
same,peptide microarray binding signal,"[2]; peptide modifications: H3R2me2a H3K4me3, binder concentration: 10 nM",0.0149 ± 0.0016
same,peptide microarray binding signal,"[2]; peptide modifications: H3R2me2a H3K4me3, binder concentration: 100 nM",0.013 ± 0.0056
same,peptide microarray binding signal,[3]; [7],0.989 ± 0.041
same,peptide microarray binding signal,[3]; [8],0.193 ± 0.0034
same,peptide microarray binding signal,[4]; [7],0.249 ± 0.031
same,peptide microarray binding signal,[4]; [8],0.0997 ± 0.026
B3,peptide microarray binding signal,"[1]; peptide modifications: H3R2me1 H3K9me1, binder concentration: 50 nM",0.0572 ± 0.0022
same,peptide microarray binding signal,"[1]; peptide modifications: H3R2me1 H3K9me1, binder concentration: 500 nM",0.108 ± 0.011
same,peptide microarray binding signal,"[2]; peptide modifications: H3R2me1 H3K9me1, binder concentration: 10 nM",0.0402 ± 0.0095
same,peptide microarray binding signal,"[2]; peptide modifications: H3R2me1 H3K9me1, binder concentration: 100 nM",0.0772 ± 0.0086
same,peptide microarray binding signal,[3]; [9],0.00991 ± 0.0016
same,peptide microarray binding signal,[3]; [10],0.008959 ± 8.7e-05
same,peptide microarray binding signal,[4]; [9],0.00462 ± 0.00079
same,peptide microarray binding signal,[4]; [10],0.0045 ± 0.00015
B4,peptide microarray binding signal,"[1]; peptide modifications: H3R2me2a H3K4me2, binder concentration: 50 nM",0.00837 ± 0.00013
same,peptide microarray binding signal,"[1]; peptide modifications: H3R2me2a H3K4me2, binder concentration: 500 nM",0.0168 ± 0.00084
same,peptide microarray binding signal,"[2]; peptide modifications: H3R2me2a H3K4me2, binder concentration: 10 nM",0.0141 ± 0.00071
same,peptide microarray binding signal,"[2]; peptide modifications: H3R2me2a H3K4me2, binder concentration: 100 nM",0.0206 ± 0.0044
same,peptide microarray binding signal,[3]; [11],0.0754 ± 0.017
same,peptide microarray binding signal,[3]; [12],0.0898 ± 0.0086
same,peptide microarray binding signal,[4]; [11],0.00464 ± 0.0004
same,peptide microarray binding signal,[4]; [12],0.00386 ± 0.00011
B5,peptide microarray binding signal,"[1]; peptide modifications: H3R2me1 H3K9me2, binder concentration: 50 nM",0.151 ± 0.01
same,peptide microarray binding signal,"[1]; peptide modifications: H3R2me1 H3K9me2, binder concentration: 500 nM",0.167 ± 0.011
same,peptide microarray binding signal,"[2]; peptide modifications: H3R2me1 H3K9me2, binder concentration: 10 nM",0.047 ± 0.0094
same,peptide microarray binding signal,"[2]; peptide modifications: H3R2me1 H3K9me2, binder concentration: 100 nM",0.0747 ± 0.029
same,peptide microarray binding signal,[3]; [13],0.00563 ± 0.00089
same,peptide microarray binding signal,[3]; [14],0.00873 ± 0.0023
same,peptide microarray binding signal,[4]; [13],0.022 ± 0.012
same,peptide microarray binding signal,[4]; [14],0.0186 ± 0.014
